In PubChem BioAssay (NCATS):
Calls of active or inactive are those of the source. The rule behind the calls is not given here.

Test: qHTS assay for small molecule activators of the human pregnane X receptor (PXR) signaling pathway (AID 720659)
Details: DPX-2 HepG2 CYP3A4-luciferase, 24 h; series mostly up to 92.3 µM

Structure (SMILES) | outcome
CC(O)CN(CCN(CC(C)O)CC(C)O)CC(C)O (stereo not drawn) | inactive
NCCNCCNCCNCCN | inactive
O=C1NS(=O)(=O)c2ccccc21 | inactive
CC12CCC(CC1)C(C)(C)O2 | inactive
Cc1cccc(Nc2cc(Cl)nc(SCC(=O)O)n2)c1C | inactive
CNC(=O)Oc1ccc2c(c1)[C@]1(C)CCN(C)[C@@H]1N2C | inactive
NC(=O)c1ncn([C@@H]2O[C@H](CO)[C@@H](O)[C@H]2O)n1 | inactive
CCCCC(CC)COC(=O)c1ccccc1O (stereo not drawn) | inactive
NC(=O)N/N=C/c1ccc([N+](=O)[O-])o1 | inactive
[Cl][In]([Cl])[Cl] | inactive
O=C1O[C@H]([C@@H](O)CO)C(O)=C1O | inactive
O=C1c2c(O)cccc2Cc2cccc(O)c21 | inactive
Cc1cc(CC(=O)O)n(C)c1C(=O)c1ccc(Cl)cc1 | inactive
CC1(C)[C@@H]2CC[C@@]1(C)C(=O)C2 | inactive
Nc1ccc(S(=O)(=O)Nc2nccs2)cc1 | inactive
CN(C)CCOC(C)(c1ccccc1)c1ccccn1 (stereo not drawn) | inactive
NCCNCCNCCN | inactive
Oc1cccc(O)c1 | inactive
O=S(=O)(O)NC1CCCCC1 | inactive
CCOC(=O)c1ccc(O)cc1 | inactive
CC(O)COc1ccccc1 (stereo not drawn) | inactive
COc1ccccc1O | inactive
CCCCCCCCCCCCOS(=O)(=O)O | inactive
